Bioassay records: PubChem, National Center for Advancing Translational Sciences (NCATS)
MCF10A rerep = inducers of DNA re-replication in MCF 10A breast cells. MCF 10A DNA re-replication, Hoechst nuclear intensity, 48 h. hit rate 2.9% among 350,000. Potency, µM (series often up to 46.1 µM), without a hit: at the top dose activity, positive = re-replication, usual class: activators. AID 624296; note: potency is the fitted concentration of half-maximal effect; % of control where 0% means no effect; nearly all actives have a fitted effect of over 50% in size
SW480 rerep = induces DNA re-replication in SW480 colon adenocarcinoma cells; Potency, µM (titrated, usually from 46.1 µM), for inactives: at the highest dose re-replication activation, hits mostly activators; AID 624297; SW480 DNA re-replication, Hoechst DNA content imaging, 48 h; hit rate 1.8% among 340,000; note: potency is the fitted concentration of half-maximal effect; % of control where 0% means no effect; nearly all actives have a fitted effect of over 55% in size
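Image-based DNA-content assay: after two days of treatment, nuclei were labelled with the DNA dye Hoechst and imaged, and hits were compounds raising the count of nuclei showing high fluorescence intensity.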
KCNH2 3.1 inh = KCNH2 3.1 (human) potassium channel inhibition; U2OS KCNH2 3.1, thallium flux FluxOr; stronger effect = lower value; activity change, % (tested at about 1.8 µM); hit rate 0.95% among 340,000; AID 720553;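 active = maximum activity change below -70%; inconclusive = maximum activity change from -70% to -50%; inactive = maximum activity change above -50%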;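 note: thallium influx rate constant from kinetic fluorescence after stimulation buffer; % is set by controls: 0 for no effect and ±100 for the full control effect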
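Measured as rate of thallium-driven FluxOr signal in transduced U2OS cells carrying the 3.1 channel, read kinetically for 2 min upon stimulation; values are rate constants scaled to DMSO control wells.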
KB-3-1 tox = kills parental KB-3-1 adenocarcinoma cells | KB-3-1 viability, CellTiter-Glo ATP luminescence, 72 h | Potency, µM (top dose mostly 46.1 µM), hits mostly cytotoxic | hit rate 1.4% among 400,000; note: potency is the fitted concentration of half-maximal effect; % is set by controls: 0 for no effect and ±100 for the full control effect; nearly all actives have a fitted effect of over 60% in size
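Screening of KB-3-1 cells (DMEM, 10% FBS, phenol-red free) ran from lowest to highest compound concentration; after 72 h at 37 °C viability was read luminescently and curves fitted.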
KCNH2 WT inh = inhibitors of human wildtype KCNH2 potassium channel. hit rate 0.37% among 340,000. activity change, % at 1.84 µM. AID 720551. U2OS, BacMam KCNH2, thallium flux FluxOr; stronger effect = lower value;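 active = maximum activity change below -70%; inconclusive = maximum activity change between -70% and -50%; inactive = maximum activity change above -50%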; note: % is set by controls: 0 for no effect and ±100 for the full control effect
Target sequence (Q12809 whole entry, looked up): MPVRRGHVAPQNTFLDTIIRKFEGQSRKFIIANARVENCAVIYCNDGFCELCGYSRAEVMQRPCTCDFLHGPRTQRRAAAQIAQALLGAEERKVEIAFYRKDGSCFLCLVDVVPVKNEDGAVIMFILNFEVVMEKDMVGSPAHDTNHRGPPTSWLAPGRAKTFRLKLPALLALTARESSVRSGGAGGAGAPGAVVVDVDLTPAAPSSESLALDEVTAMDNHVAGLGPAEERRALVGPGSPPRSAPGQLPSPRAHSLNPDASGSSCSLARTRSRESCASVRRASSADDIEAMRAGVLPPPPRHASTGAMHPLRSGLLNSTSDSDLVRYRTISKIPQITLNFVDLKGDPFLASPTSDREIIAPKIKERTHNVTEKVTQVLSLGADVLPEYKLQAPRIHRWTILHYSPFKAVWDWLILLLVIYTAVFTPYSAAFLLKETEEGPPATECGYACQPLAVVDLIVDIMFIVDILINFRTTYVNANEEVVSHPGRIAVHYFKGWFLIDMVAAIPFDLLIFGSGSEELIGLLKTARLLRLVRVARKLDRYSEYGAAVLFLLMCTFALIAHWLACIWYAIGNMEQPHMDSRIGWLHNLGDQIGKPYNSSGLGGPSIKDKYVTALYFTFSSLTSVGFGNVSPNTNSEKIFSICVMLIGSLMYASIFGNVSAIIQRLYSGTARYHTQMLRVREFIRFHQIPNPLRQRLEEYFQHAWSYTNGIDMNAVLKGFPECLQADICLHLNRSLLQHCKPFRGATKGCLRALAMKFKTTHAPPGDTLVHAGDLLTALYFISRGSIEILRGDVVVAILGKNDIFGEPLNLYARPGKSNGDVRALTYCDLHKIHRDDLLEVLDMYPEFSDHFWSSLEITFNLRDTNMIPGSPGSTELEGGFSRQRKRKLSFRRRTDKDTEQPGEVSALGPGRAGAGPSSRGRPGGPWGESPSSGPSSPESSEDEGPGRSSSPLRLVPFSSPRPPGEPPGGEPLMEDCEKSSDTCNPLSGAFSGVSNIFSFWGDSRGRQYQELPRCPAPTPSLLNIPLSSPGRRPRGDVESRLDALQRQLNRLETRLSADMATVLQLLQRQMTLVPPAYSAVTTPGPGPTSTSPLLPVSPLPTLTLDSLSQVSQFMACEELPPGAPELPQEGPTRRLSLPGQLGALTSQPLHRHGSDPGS
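U2OS cells transduced with wild-type KCNH2 virus are loaded with FluxOr dye for 45 min, and thallium flux is measured in kinetic reads before and after stimulation buffer. Rate constants are normalized to DMSO controls.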
KB-V1 cytotox = KB-V1 MDR subline cytotoxicity; KB-V1 MDR cells viability, CellTiter-Glo, 72 h; hit rate 3.4% among 400,000; Potency, µM (highest dose often 46.1 µM), hits mostly cytotoxic; note: potency is the fitted concentration of half-maximal effect; % is set by controls: 0 for no effect and ±100 for the full control effect; nearly all actives have a fitted effect of over 60% in size
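qHTS viability screen in drug-selected KB-V1 MDR cells: 72 h compound treatment at 37 degrees C, ATP luminescence end point.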
The depositor's hits bear a star; i = inactive; ? = inconclusive; . = not tested or not shown; [ ] = remark or other dose. Rows were chosen to be rich in hits. Some 7.6% of all compounds tested hit in one or more screens of this group. Unless noted, calls come from the whole dose curve; as a rule, active = well fitted curve in the direction sought with a large enough effect; inconclusive = small, poorly fitted or top-dose-only effect, or another doubt; inactive = no such curve, though single readings can be large; an effect the other way counts as inactive or inconclusive.

SMILES	MCF10A rerep	SW480 rerep	KCNH2 3.1 inh	KB-3-1 tox	KCNH2 WT inh	KB-V1 cytotox
CC(=O)NC(C)(c1ccccc1)c1nc(-c2ccc(N(C)C)cc2)cs1 (stereo not given)	.	.	.	i	.	i
O=C(NC(c1ccccc1)c1ccccc1)c1ccc(Br)o1	13%	?	14	i	5	i
O=C(N/N=C/c1cn(-c2ccccc2)nc1-c1cccs1)c1ccccc1F	?	?	-16	?	16	21µM*
CCOC(=O)/C(C#N)=C1/C=CN(c2ccccc2)C=N1	9%	-3%	4	i	14	i
CCCCNc1c(-c2cccc(-c3ccc(OC)cc3)c2)nc2ccc(C)cn12	4.1µM*	?	-27	?	-36	?
CCCCCCSc1cccc(-c2nc3ccc(Cl)cn3c2NCCCC)c1	23%	-4%	7	i	-10	?
Cc1[nH]n(-c2ccccc2)c(=O)c1C(=O)c1cccc(F)c1	12%	-8%	-3	?	.	?
Cc1ccc(S(=O)(=O)Nc2cccc(C(=O)NCC(c3ccco3)N3CCCC3)c2)cc1F (stereo not given)	21%	23µM*	-15	?	12	?
Cc1ccc(-n2ncc(C(=O)N3CCN(c4cccc(C)c4C)CC3)c2C2CCNCC2)c(C)c1	.	.	.	i	.	i
CCN1CCN(c2ccc(S(=O)(=O)N3CCCCC3)cc2NC(=O)COc2cc(C)ccc2Cl)CC1	?	?	-83*	i	4	i
O=C(CN(Cc1ccccc1)C(=O)c1cccc([N+](=O)[O-])c1)Nc1c(Cl)cc(Cl)cc1Cl	?	-5%	-87*	i	7	i
Cc1ccccc1Nc1nc(N)nc(CSc2nc3ccccc3c(=O)n2CCCO)n1	-4%	4%	8	i	-7	i
O=C(Nc1ccc(Cn2cccn2)cc1)c1ccc(COc2ccccc2Br)cc1	?	?	-35	9.2µM*	-6	18µM*
CCCc1nc2c(=O)n(C)c(=O)nc-2n(C)n1	10µM*	0.65µM*	-7	4.6µM*	-10	7.3µM*
O=C(Cc1ccc(Cl)cc1)Nc1cccnc1Cl	.	.	0	i	-5	i
CCOC(=O)c1ccsc1NC(=O)c1ccco1	10%	-4%	7	i	4	i
COc1ccc(C(C)=O)cc1COC(=O)CCNS(=O)(=O)c1ccc(C(C)=O)cc1	0%	0%	1	i	3	?
O=C(NCCNc1ccc([N+](=O)[O-])cc1C(F)(F)F)c1cccc(F)c1	19%	?	2	?	2	18µM*
COc1ccc(NC(=O)C(C)(C)Oc2ccc(Cl)cc2)cn1	1%	-2%	-8	i	-29	15µM*
Cc1cc(C)c(S(=O)(=O)N2CCN(c3ccccn3)CC2)c(C)c1	0%	-426%	0	i	-8	?
CCn1c(C)cs/c1=N\S(=O)(=O)c1ccccc1	-4%	-4%	-22	i	-4	i
O=C(CSc1nc2cc([N+](=O)[O-])ccc2n1-c1ccc(F)cc1)NC1CCS(=O)(=O)C1 (stereo not given)	2%	-2%	2	i	-7	23µM*
Cc1ccccc1N(CC(=O)N/N=C/c1ccc(Cl)cc1)C(=O)c1ccccc1	26µM*	?	5	?	-2	21µM*
CCN(CC)c1ccc(NC(=O)c2cccc(OC)c2)c(C)c1	?	?	2	?	1	?
CSc1cc(-c2ccccc2)[nH]c(=O)c1C#N	-1%	15µM*	-14	i	.	i
C/C(=N\NC(=O)c1nnn(-c2nonc2N)c1CN1CCCCC1)c1ccccc1O	13%	15µM*	-6	?	2	i
COC(=O)c1ccc(-n2c(C)cc(C(=O)CSc3ccc(NC(C)=O)cc3)c2C)cc1	?	-4%	-120*	i	2	?
CC(=O)n1cc(C(C[N+](=O)[O-])SCCN)c2ccccc21 (stereo not given)	5.2µM*	6.5µM*	-5	?	-1	?
